Results filed as inconclusive are left out. Values without a mark were called inactive. Calls of active or inactive are those of the source. Calls follow the shape of the dose curve; as a rule, active = well fitted activation curve with a large enough effect in the repeat runs; inconclusive = weak or mixed curves; inactive = flat fitted curve, though single readings scatter.
experiment: A CellTox Green Cytotoxicity Assay to monitor cytotoxicity in HEK293 cells - 24 hour (AID 1224875); conditions: CellTox Green fluorescence, active compounds read high; series mostly up to 76.8 µM; also: nearly all actives have a fitted effect of over 45% in size
Excerpt: National Center for Advancing Translational Sciences [NCATS]
NIH Chemical Genomics Center [NCGC]
U.S. Environmental Protection Agency [EPA]
National Institutes of Environmental Health Sciences [NIEHS]
National Toxicology Program [NTP]
Cell-based models are critical for drug discovery. Determining the natural cytotoxic effects resulting from test compounds is an essential research activity. A CellTox Green Cytotoxicity Assay to monitor cytotoxicity in real time of continues cell culture during 40 hours of the compound treatment was used to screen Tox21 10K library compounds in Hek293 cells. CellTox Green Cytotoxicity Assay is a nonlytic, homogeneous, biofluorescent method to measure cytotoxicity in cell culture after experimental manipulation. The assay system uses a proprietary asymmetric cyanine dye that is excluded from viable cells but preferentially stains the dead cell's DNA. […] Viable cells produce no appreciable increases in fluorescence. Therefore, the fluorescence signal produced by the binding interaction with dead cell DNA is proportional to cytotoxicity.
The mixture of Hek293 cell suspension and reagents were dispensed at 600cells/6 ul/well in 1536-well tissue culture treated black solid bottom plates using a Multidrop dispenser. After the assay plates were incubated at a 37 C/5% CO2 incubator for 5 hours, 23 nL of compounds dissolved in DMSO, positive and negative controls was transferred to the assay plate by a pintool work station. The plates were incubated at 37 C for 40 hours. The fluorescence intensity were measured at 0h, 8h, 16h, 24h, 32h and 40h time points using ViewLux plate reader during compound treatment.
% is scaled to controls: 0 for no effect and ±100 for the full control effect.

Structure (SMILES)	outcome	activity change
C=C(C)C1CCC(C)(O)CC1 (stereo not given)	inactive	–
CCCCCCCCCCl	inactive	–
Cc1cccc(C)c1OCC(C)N (stereo not given)	inactive	–
Nc1ncnc(Nc2ccccc2)n1	inactive	–
CC(N)C(=O)OC(C)(C)Cc1ccc(Cl)cc1 (stereo not given)	inactive	–
CN(C)c1ccc(C=O)cc1	inactive	–
NS(=O)(=O)c1ccc(NC(=O)CCC(=O)O)cc1	inactive	–
OCCN(CCO)c1cccc(Cl)c1	inactive	–
c1ccc2c(c1)ccc1c3ccccc3ccc21	inactive	–
Nc1ccc([N+](=O)[O-])c(N)c1	inactive	–
Cc1cc(NC(=O)C2=C(O)c3ccccc3S(=O)(=O)N2C)no1	inactive	–
O=C1c2cccc3c2[C@H](CCC3)CN1[C@@H]1CN2CCC1CC2	inactive	–
Cc1ccc(S(=O)(=O)O)c(C)c1	inactive	–
COc1ccc(-c2cc(=O)c3c(O)cc(O[C@@H]4O[C@H](CO[C@@H]5O[C@@H](C)[C@H](O)[C@@H](O)[C@H]5O)[C@@H](O)[C@H](O)[C@H]4O)cc3o2)cc1O	inactive	–
CO[C@@H]1[C@@H](OC(N)=O)[C@@H](O)[C@H](Oc2ccc3c(O)c(NC(=O)c4ccc(O)c(CC=C(C)C)c4)c(=O)oc3c2C)OC1(C)C	inactive	–
O=C(CCNNC(=O)c1ccncc1)NCc1ccccc1	inactive	–
CC1=C(C(=O)O)N2C(=O)[C@@H](NC(=O)[C@H](N)c3ccc(O)cc3)[C@H]2SC1	inactive	–
O=C(O)CCSSCCC(=O)O	inactive	–
CC(C)NCC(O)COc1cccc2[nH]ccc12 (stereo not given)	inactive	–
O=C1c2ccccc2C(=O)c2cc(S(=O)(=O)O)ccc21	inactive	–

Structure (SMILES)	outcome	activity change
O=C1c2ccccc2C(=O)N1CCl	inactive	–
CC(C)CCCCOC(=O)c1ccccc1C(=O)OCCCCC(C)C	inactive	–
c1ccc2nccnc2c1	inactive	–
O=C(c1ccc(O)cc1)c1ccc(O)c(O)c1O	inactive	–
C=C(C)C(=O)OCCNC(C)(C)C	inactive	–
O=C1O[C@@H]2[C@@H](O)[C@H](O)O[C@@H]2[C@H]1O	inactive	–
CCCCCCCC/C=C\CCCCCCCC(=O)OCCCC	–	-32.5% [at 15.8 µM]
CCCCN	inactive	–
C=CC(OCC)OCC	inactive	–
FC(F)(F)c1ccccc1-n1ccnc1	inactive	–
CCC(CC)CO	inactive	–
C[Si](C)(C)C	inactive	–
CC(C)CCCC(C)(C)O	inactive	–
O=C(NCCc1c[nH]c2ccccc12)c1cccnc1	inactive	–
NC(CO)C(=O)NNCc1ccc(O)c(O)c1O (stereo not given)	inactive	–
O=C(CCN1CCN(CCO)CC1)N1c2ccccc2Sc2ccc(C(F)(F)F)cc21	inactive	–
BrCc1cccc(Oc2ccccc2)c1	inactive	–
CC(=O)Nc1ccc(S(=O)(=O)Nc2ccc([N+](=O)[O-])cc2)cc1	inactive	–
COc1ccc2c(c1OC)C(=O)O[C@@H]2[C@H]1c2c(cc3c(c2OC)OCO3)CCN1C	inactive	–
O=C(OCC1(COC(=O)c2cccnc2)CCCC(COC(=O)c2cccnc2)(COC(=O)c2cccnc2)C1O)c1cccnc1	inactive	–

Source: PubChem BioAssay (Tox21)
